Experimental data from PubChem BioAssay (NCATS).
Several values for one entry are separate records, joined by “and”; a condition that tells them apart may be missing. Identical values can stand only once. Unmarked numbers belong to inactive results. Results filed as inconclusive are left out. A call without a number means that no potency is given here. Activity calls are given as the source filed them. Calls come from the whole dose curve; as a rule, active = well fitted curve in the direction sought with a large enough effect; inconclusive = small, poorly fitted or top-dose-only effect, or another doubt; inactive = no such curve, though single readings can be large; an effect the other way counts as inactive or inconclusive. Residues, ends and D or L forms follow the SMILES beside them. *: point of attachment. Cbz = O=C(OCc1ccccc1)*

How the values were obtained:
[1] = biological target: Glutathione peroxidase 1 (Homo sapiens) (UniProt P07203); test: Primary qHTS Assay for Inhibitors of Recombinant Selenoprotein Glutathione Peroxidase 1 (GPX1) (AID 1845191); note: nearly all actives have a fitted effect of over 65% in size; note: potency is the fitted concentration of half-maximal effect
Sequence of Glutathione peroxidase 1 (Homo sapiens) (P07203 whole entry, looked up): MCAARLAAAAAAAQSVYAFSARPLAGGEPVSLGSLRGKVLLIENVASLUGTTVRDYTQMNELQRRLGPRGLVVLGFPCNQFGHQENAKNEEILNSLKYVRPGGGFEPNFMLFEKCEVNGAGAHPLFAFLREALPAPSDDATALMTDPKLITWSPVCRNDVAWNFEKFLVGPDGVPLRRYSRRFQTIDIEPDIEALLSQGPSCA
Outline: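 Recombinant GPX1 (10 nM final) was preincubated with compound for 30 min at room temperature, then reacted with 1 mM GSH, 0.5 mM CHP, 0.5 mM NADPH and 100 nM glutathione reductase; NADPH fluorescence (340/450 nm) was read at 0 and 15 min.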

[2] = biological target: Phospholipid hydroperoxide glutathione peroxidase GPX4 (Homo sapiens) (UniProt P36969); test: Primary qHTS Assay for Inhibitors of Recombinant Selenoprotein Glutathione Peroxidase 4 (GPX4) (AID 1845192); note: nearly all actives have a fitted effect of over 65% in size
Sequence of Phospholipid hydroperoxide glutathione peroxidase GPX4 (Homo sapiens) (P36969 whole entry, looked up): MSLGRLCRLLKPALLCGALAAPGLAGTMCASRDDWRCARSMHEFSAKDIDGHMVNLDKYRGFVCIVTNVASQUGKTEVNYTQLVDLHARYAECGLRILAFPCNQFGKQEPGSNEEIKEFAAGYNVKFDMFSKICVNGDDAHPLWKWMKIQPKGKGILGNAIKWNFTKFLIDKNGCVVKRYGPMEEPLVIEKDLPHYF
Outline: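 GR-coupled readout: 100 nM GR, 1 mM GSH, 0.5 mM NADPH; NADPH fluorescence (ex 340/em 450 nm) read at t=0 and after 15 min RT. GPX4 200 nM, preincubated 30 min with compound; substrate 0.5 mM CHP.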

[3] = biological target: Cytochrome P450 3A4 (Homo sapiens) (UniProt P08684); test: qHTS for inhibitors of CYP3A4 against the NCATS DSHEA and TCM libraries (AID 1919971);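 note: inhibition lowers luminescence from luciferin made by CYP3A4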
Sequence of Cytochrome P450 3A4 (Homo sapiens) (P08684 whole entry, looked up): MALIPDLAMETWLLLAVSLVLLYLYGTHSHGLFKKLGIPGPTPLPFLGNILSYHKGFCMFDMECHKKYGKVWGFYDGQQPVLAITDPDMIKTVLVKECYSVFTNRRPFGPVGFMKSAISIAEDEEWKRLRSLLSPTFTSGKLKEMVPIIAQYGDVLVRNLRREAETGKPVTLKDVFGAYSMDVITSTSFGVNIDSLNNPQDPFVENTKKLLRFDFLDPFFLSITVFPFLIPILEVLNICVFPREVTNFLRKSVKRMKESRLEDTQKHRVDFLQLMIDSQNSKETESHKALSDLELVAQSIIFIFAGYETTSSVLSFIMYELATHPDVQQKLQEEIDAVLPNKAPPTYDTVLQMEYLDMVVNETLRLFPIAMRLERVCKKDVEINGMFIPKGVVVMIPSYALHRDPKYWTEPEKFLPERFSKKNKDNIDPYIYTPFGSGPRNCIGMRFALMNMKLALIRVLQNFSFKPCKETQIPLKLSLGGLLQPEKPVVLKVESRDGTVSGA
Outline: (§1)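 Luminescent P450-Glo format: compounds preincubated 15 min with enzyme and luciferin substrate, reaction run 30-45 min after NADPH regeneration solution. Intraplate controls: ketoconazole for CYP3A4 and CYP2C19, sulfaphenazole for CYP2C9.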

[4] = biological target: Cytochrome P450 2D6 (Homo sapiens) (UniProt P10635); test: qHTS for inhibitors of CYP2D6 against the NCATS DSHEA and TCM libraries (AID 1919972)
Sequence of Cytochrome P450 2D6 (Homo sapiens) (P10635 whole entry, looked up): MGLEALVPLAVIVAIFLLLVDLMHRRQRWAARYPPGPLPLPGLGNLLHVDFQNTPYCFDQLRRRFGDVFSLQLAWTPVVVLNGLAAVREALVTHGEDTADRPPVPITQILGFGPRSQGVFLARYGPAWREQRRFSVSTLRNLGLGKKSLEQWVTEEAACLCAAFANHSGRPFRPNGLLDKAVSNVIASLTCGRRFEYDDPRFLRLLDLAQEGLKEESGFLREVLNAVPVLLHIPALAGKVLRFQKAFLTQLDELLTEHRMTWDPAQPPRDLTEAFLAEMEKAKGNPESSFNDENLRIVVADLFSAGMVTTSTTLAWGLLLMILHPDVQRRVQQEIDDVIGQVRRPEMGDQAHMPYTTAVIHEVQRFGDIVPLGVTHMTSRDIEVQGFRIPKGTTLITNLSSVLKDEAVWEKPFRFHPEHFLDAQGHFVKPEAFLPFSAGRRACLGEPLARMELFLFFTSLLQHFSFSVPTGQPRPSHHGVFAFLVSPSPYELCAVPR
Outline: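 Luminescent P450-Glo read-out of CYP2D6 turnover of a luciferin substrate after NADPH-driven reaction of 30-45 min at room temperature. Compounds were first preincubated 15 min with enzyme at titrated concentrations; quinidine was the intraplate control.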

[5] = biological target: Cytochrome P450 2C9 (Homo sapiens) (UniProt P11712); test: qHTS for inhibitors of CYP2C9 against the NCATS DSHEA and TCM libraries (AID 1919973);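 note: luminogenic pro-luciferin CYP2C9 substrate turned into luciferin with NADPH regeneration; series mostly up to about 34 µM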
Sequence of Cytochrome P450 2C9 (Homo sapiens) (P11712 whole entry, looked up): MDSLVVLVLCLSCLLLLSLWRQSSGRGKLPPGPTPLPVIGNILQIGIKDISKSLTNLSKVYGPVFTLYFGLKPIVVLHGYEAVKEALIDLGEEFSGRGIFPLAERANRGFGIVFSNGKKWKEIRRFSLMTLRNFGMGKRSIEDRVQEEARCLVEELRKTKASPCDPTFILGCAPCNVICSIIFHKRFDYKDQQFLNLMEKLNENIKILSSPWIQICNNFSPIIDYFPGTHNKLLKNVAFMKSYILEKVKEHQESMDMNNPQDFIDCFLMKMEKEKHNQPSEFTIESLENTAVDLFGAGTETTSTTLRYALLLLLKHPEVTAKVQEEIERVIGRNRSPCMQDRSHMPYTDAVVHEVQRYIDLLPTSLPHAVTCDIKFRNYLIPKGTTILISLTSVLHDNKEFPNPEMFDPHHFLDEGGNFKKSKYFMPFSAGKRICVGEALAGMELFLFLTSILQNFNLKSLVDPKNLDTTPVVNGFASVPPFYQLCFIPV
Outline: as §1

[6] = KB-3-1 P-gp reporter qHTS against the NCATS DSHEA and TCM libraries (AID 1919975)
Outline: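 72 h exposure of KB-3-1 cells (DMEM, 10% FBS) to DSHEA/TCM samples, concentration-response; cell viability measured as CellTiter-Glo luminescence after 30 min at room temperature.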

[7] = qHTS Counterscreen for compound interference against the NCATS DSHEA and TCM libraries (AID 1919978); conditions: firefly luciferase detection reagent interference, luminescence;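 note: compounds preincubated with 1 µM D-luciferin or buffer before detection reagent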
From the text: PI: Anton Simeonov Ph.D. Assay Development and Screening Technology Laboratory (ADST) National Center for Advancing Translational Sciences (NCATS), Rockville, MD National Institute of Health (NIH), Bethesda, Maryland Dietary Supplements and Natural Products have minor oversight of their safety and efficacy. We assembled a collection of Dietary Supplements and Natural Products (DSNP) as well as Traditional Chinese Medicinal (TCM) Plant extracts, which were screened against an in vitro panel of assays, including a liver cytochrome p450 enzyme panel, CAR/PXR signaling pathways, and P-gp transporter assays, to assess their activity. This pipeline facilitated the interrogation of Natural Product-Drug Interaction (NaPDI) through prominent metabolizing pathways. […] Overall, we highlight four significant bioactivity profiles (measured by p-values) as examples of this prediction. […] To profile potential P-gp activity, a differential cell viability was measured against two cell lines: a parental KB-3-1 human cervical adenocarcinoma cell line and the drug-resistant subline KB-8-5-11 that overexpresses P-gp. […]
PROTOCOL TABLE (as described by Inglese J, Shamu CE and Guy RK. 2007) SEQUENCE No. (e.g., 1, 2, 3, etc.); […] […] 7; Read; Luminescence; ViewLux plate reader. […] Plates were then read for luminescence intensity on a ViewLux detector. […]

[8] = Dual reporter qHTS for agonist of Pregnane X Receptor (hPXR) against the NCATS DSHEA and TCM libraries: Fluorescence readout (AID 1920058)
Outline: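 hPXR-Luc HepG2 cells, 2000/well in charcoal-stripped serum, attached 5 h, dosed for ~24 h at 37 °C. Fluorescence read is CellTiter-Fluor viability (Ex/Em 405/540 nm); rifampicin positive, tetraoctyl ammonium bromide (92 µM) cytotoxicity controls.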

[9] = biological target: Cytochrome P450 2C19 (Homo sapiens) (UniProt P33261); test: qHTS for inhibitors of CYP2C19 against the NCATS DSHEA and TCM libraries (AID 1919974);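 note: luminescence from luciferin released by CYP2C19 oxidation of a pro-luciferin substrate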
Sequence of Cytochrome P450 2C19 (Homo sapiens) (P33261 whole entry, looked up): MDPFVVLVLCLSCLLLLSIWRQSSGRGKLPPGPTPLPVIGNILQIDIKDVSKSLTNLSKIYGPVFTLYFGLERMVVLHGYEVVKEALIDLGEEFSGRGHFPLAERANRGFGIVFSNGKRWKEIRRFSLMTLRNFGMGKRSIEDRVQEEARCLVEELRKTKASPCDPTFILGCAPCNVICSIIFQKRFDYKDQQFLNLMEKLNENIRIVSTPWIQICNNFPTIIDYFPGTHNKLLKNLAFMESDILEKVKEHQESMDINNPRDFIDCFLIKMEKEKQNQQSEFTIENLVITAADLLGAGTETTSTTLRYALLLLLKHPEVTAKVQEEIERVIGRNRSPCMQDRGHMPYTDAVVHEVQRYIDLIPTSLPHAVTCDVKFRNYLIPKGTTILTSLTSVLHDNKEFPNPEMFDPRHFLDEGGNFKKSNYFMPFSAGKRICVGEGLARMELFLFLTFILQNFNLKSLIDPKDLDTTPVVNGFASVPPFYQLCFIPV
Outline: as §1

[10] = biological target: Cytochrome P450 1A2 (Homo sapiens) (UniProt P05177); test: qHTS for inhibitors of CYPIA2 against the NCATS DSHEA and TCM libraries (AID 1919976);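 note: light from luciferin formed by CYP1A2 from a pro-luciferin substrate; series mostly up to about 37 µM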
Sequence of Cytochrome P450 1A2 (Homo sapiens) (P05177 whole entry, looked up): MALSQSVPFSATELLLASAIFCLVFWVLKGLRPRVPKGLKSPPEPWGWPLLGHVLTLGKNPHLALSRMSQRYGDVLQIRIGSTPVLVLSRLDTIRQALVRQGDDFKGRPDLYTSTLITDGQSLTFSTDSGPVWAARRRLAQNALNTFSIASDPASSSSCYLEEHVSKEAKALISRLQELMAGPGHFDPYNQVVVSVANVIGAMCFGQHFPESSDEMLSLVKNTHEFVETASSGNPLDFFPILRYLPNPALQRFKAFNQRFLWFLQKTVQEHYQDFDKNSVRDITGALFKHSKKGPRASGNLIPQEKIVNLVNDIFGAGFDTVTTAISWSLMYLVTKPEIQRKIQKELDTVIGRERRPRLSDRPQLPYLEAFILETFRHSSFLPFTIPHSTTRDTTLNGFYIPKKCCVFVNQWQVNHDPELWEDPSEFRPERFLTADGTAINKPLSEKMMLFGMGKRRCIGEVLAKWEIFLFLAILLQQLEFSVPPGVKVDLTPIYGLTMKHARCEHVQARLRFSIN
Outline: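 Human CYP1A2 with pro-luciferin substrate (typically 100 mM KPO4), 15 min preincubation with compound, then 1x NADPH regeneration for 30-45 min at room temperature in the dark. Luciferin quantified by luciferase luminescence; furafylline intraplate control.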

COc1ccc(-c2cc3ncc(C)n3c(Nc3ncccc3C(N)=O)n2)cc1OC
Potency [1]: inactive | Potency [2]: inactive

O=c1[nH]c2ccccc2c2ccccc12
Potency [1]: inactive | Potency [2]: inactive

C=CCN1CCc2cc(O)c(O)cc2C(c2ccccc2)C1 (configuration not stated)
Potency [1]: inactive | Potency [2]: inactive

NC(N)=NC(N)=Nc1ccccc1
Potency [1]: inactive | Potency [2]: inactive

CC[C@H](NC(=O)c1c(C)c(-c2ccccc2)nc2ccccc12)c1ccccc1
Potency [1]: inactive | Potency [2]: inactive

O=C(O)c1ccccc1Nc1ccccc1
Potency [1]: inactive | Potency [2]: inactive

CCCCCCCCCC[Si](C)(C)CCC(=O)NC(Cc1ccc(C)cc1)c1ccccc1 (configuration not stated)
Potency [1]: inactive | Potency [2]: inactive

N[C@H](C(=O)O)[C@H]1C[C@@H]1C(=O)O
Potency [1]: inactive | Potency [2]: inactive

Nc1ccc(-c2ccc3ccccc3n2)cc1
Potency [1]: inactive | Potency [2]: inactive

NOCC(=O)O
Potency [1]: inactive | Potency [2]: inactive

CC(C)[C@H](NC(=O)OCc1ccccc1)C(=O)N[C@H](C=O)Cc1ccccc1 (Cbz-Val-Phe-aldehyde)
Potency [1]: inactive | Potency [2]: inactive

N=C(N)c1ccccc1
Potency [1]: inactive | Potency [2]: inactive

c1ccc2c(c1)CCC[C@H]2Nc1nc2ccccc2[nH]1
Potency [1]: inactive | Potency [2]: inactive

NC/C=C\C(=O)O
Potency [1]: inactive | Potency [2]: inactive

O=c1onc2cnc3ccccc3n12
Potency [1]: inactive | Potency [2]: inactive

NC(=O)c1ccccc1
Potency [1]: inactive | Potency [2]: inactive

NC(=O)c1cc[n+](CC2=C(C(=O)O)N3C(=O)[C@@H](NC(=O)[C@@H](c4ccccc4)S(=O)(=O)[O-])[C@H]3SC2)cc1
Potency [1]: 4.53 µM (active) and 28.2 µM (active) | Potency [2]: inactive

CCCCCCCCCC(=O)NC(CN1CCOCC1)[C@H](O)c1ccccc1 (some centres not stated)
Potency [1]: inactive | Potency [2]: inactive

NC(C(=O)N[C@@H]1C(=O)N2C(C(=O)O)=C(Cl)CS[C@H]12)c1ccccc1 (some centres not stated)
Potency [2]: inactive

CC1CCN=C(N)S1 (configuration not stated)
Potency [1]: inactive | Potency [2]: inactive

CC(C)(CO)Cc1cc(C(C)(C)C)c(O)c(C(C)(C)C)c1
Potency [1]: inactive | Potency [2]: inactive

O=[N+]([O-])c1cccc2c(Br)[nH]nc12
Potency [1]: inactive | Potency [2]: inactive

O=C(O)/C=C/c1ccc(O)c(O)c1
Potency [1]: inactive | Potency [2]: inactive | outcome [3]: inactive | outcome [4]: inactive | outcome [5]: inactive | outcome [6]: inactive | max response [7]: -3.07% | outcome [8]: inactive

COC1(C2=NCCN2)COc2ccccc2O1 (configuration not stated)
Potency [1]: inactive | Potency [2]: inactive

CC(=O)O[C@H]1Cc2ccccc2N(C(N)=O)c2ccccc21
Potency [1]: inactive | Potency [2]: inactive

O=C(O)Cc1ccc(O)c(O)c1
Potency [1]: inactive | Potency [2]: inactive

O=c1[nH]ccc2c(O)cccc12
Potency [1]: inactive | Potency [2]: inactive

N#CC(=C(\N)Sc1ccccc1N)/C(C#N)=C(/N)Sc1ccccc1N
Potency [2]: inactive

O=c1[nH]c(=S)[nH]c(-c2ccccc2)c1Cc1c(O)ccc2ccccc12
Potency [1]: inactive | Potency [2]: inactive

CCCCS(=N)(=O)CC[C@H](N)C(=O)O (some centres not stated)
Potency [1]: inactive | Potency [2]: inactive

O=C(O)C1=CCNCC1
Potency [1]: inactive | Potency [2]: inactive

CC(=O)NCCc1c[nH]c2ccc(O)cc12
Potency [1]: inactive | Potency [2]: inactive

CCCCCCC(=O)OC1CC(C)(C)NC(C)(C)C1
Potency [2]: inactive

CCCCCCCCCCCCCCC[C@H](O)[C@H](N)CO
Potency [1]: inactive | Potency [2]: inactive

CCCn1c(=O)c2c(ncn2C)n(CCC)c1=O
Potency [1]: inactive | Potency [2]: inactive

C=CCNc1ncnc2ccc(Br)cc12
Potency [1]: inactive | Potency [2]: inactive

CC(C)(C)c1cc(/C=C(\C#N)C(N)=S)cc(C(C)(C)C)c1O
Potency [1]: inactive | Potency [2]: inactive

CN1Cc2sccc2C(c2ccc(O)c(O)c2)C1 (configuration not stated)
Potency [1]: inactive | Potency [2]: inactive

CC(=O)C(C)=O
Potency [1]: inactive | Potency [2]: inactive

CSC(N)=NCCC[C@H](N)C(=O)O
Potency [1]: inactive | Potency [2]: inactive

COC(=O)C1=C(C)NC(C)=C([N+](=O)[O-])C1c1ccccc1C(F)(F)F (configuration not stated)
Potency [1]: inactive | Potency [2]: inactive

C[C@H](O)C(=O)C1=Nc2c(nc(N)[nH]c2=O)NC1
Potency [1]: inactive | Potency [2]: inactive

O[Si](CCCN1CCCCC1)(c1ccc(F)cc1)C1CCCCC1 (configuration not stated)
Potency [1]: inactive | Potency [2]: inactive

CCCCCCN(CCCCCC)C(=O)Cc1c(-c2ccc(F)cc2)[nH]c2ccccc12
Potency [1]: inactive | Potency [2]: inactive

Cc1cc(Cn2cnc3c2C[C@@H](C(=O)O)N(C(=O)C(c2ccccc2)c2ccccc2)C3)ccc1N
Potency [1]: inactive | Potency [2]: inactive

C[C@]12C=CC(=O)C=C1CC[C@@H]1C2=CC[C@]2(C)[C@@H](C(=O)CN3CCN(c4cc(N5CCCC5)nc(N5CCCC5)n4)CC3)CC[C@@H]12
Potency [1]: inactive | Potency [2]: inactive

C=C1C[C@@]23CC[C@H]4[C@@](C)(CCC[C@@]4(C)C(=O)OC4OC(CO)C(O)C(O)C4O)[C@@H]2CC[C@]1(OC1OC(CO)C(O)C(O)C1OC1OC(CO)C(O)C(O)C1O)C3 (some centres not stated)
Potency [1]: inactive | Potency [2]: inactive | outcome [3]: inactive | outcome [4]: inactive | outcome [5]: inactive | outcome [9]: inactive | outcome [6]: inactive | outcome [10]: inactive | max response [7]: 4.65% | outcome [8]: inactive

N[C@@H](Cc1ccc(F)cc1)C(=O)O
Potency [1]: inactive | Potency [2]: inactive
